These are literature values, as cited in PubChem BioAssay AID977608.

By IC50 is commonly meant the concentration needed to halve the response being measured.

This data set is described as follows: protein-ligand inhibition affinities from structures – PDB-derived complexes (AID 977608).

Screen size: about 4,300 compounds; about 4,300 (100%) were called active. No cut-off is given here; in the data, nearly all actives have IC50 up to about 1400 µM. The set was probably picked from earlier hits. Some of the results follow. Where a SMILES comes first, the peptide text is derived from it. [ ]: non-standard residue; d: D form. The star is where a group is joined. Thr(P(OH)3+) = C[C@@H](O[P+](O)(O)O)[C@H](N)C(=O)O; Pentanoyl(5-cHex) = O=C(CCCCC1CCCCC1)*; Ahx = NCCCCCC(=O)O

With `NCC[C@H](C1CC=CC1)n1cc(-c2ncnc3[nH]ccc23)cn1`, the 50% inhibitory concentration (IC50) (literature IC50, protein: Proto-oncogene tyrosine-protein kinase Src, PDB entry 4u5j) was 2930 nM (active).
Regarding `CC(C)COC(=O)N[C@H](CC=O)c1ccccc1`, for the setting “literature IC50, protein: RHOMBOID PROTEASE GLPG, PDB entry 3zmj”, the IC50 is 11700 nM (active).
With `O=CC[C@@H](NC(=O)OC1CCCC1)c1ccccc1`, the half-inhibitory concentration (IC50) (literature IC50, protein: RHOMBOID PROTEASE GLPG, PDB entry 3zmh) was 5270 nM (active).
In the case of `O=CC[C@@H](NC(=O)Oc1ccccc1)c1ccccc1`, the IC50 (literature IC50, protein: RHOMBOID PROTEASE GLPG, PDB entry 3zmi) is 1120 nM (active) and the half-maximal inhibitory concentration (IC50) (literature IC50, protein: RHOMBOID PROTEASE GLPG, PDB entry 3zot) is 1120 nM (active).
For the molecule `CSCC[C@H](NC(=O)[C@@H](NC(=O)[C@H](CO)NC(=O)[C@H](Cc1cnc[nH]1)NC(=O)[C@H](CC(C)C)NC(=O)[C@@H]1CCCN1C(=O)CC12CC3CC(CC(C3)C1)C2)[C@@H](C)O[P+](O)(O)O)C(N)=O` (HELM PEPTIDE1{[O=C(CC12CC3CC(CC(C3)C1)C2)[*:2]].P.L.H.S.[C[C@@H](O[P+](O)(O)O)[C@H](N[*:1])C(=O)[*:2]].M.[am]}$$$$V2.0), where the note is “literature IC50, protein: Serine/threonine-protein kinase PLK1, PDB entry 4lkl”, the IC50 was 820 nM (active).
For the molecule `CSCC[C@H](NC(=O)[C@@H](NC(=O)[C@H](CO)NC(=O)[C@H](Cc1cnc[nH]1)NC(=O)[C@H](CC(C)C)NC(=O)[C@@H]1CCCN1C(=O)CCCCCNC(=O)CCCCC1CCCCC1)[C@@H](C)O[P+](O)(O)O)C(N)=O` ({Pentanoyl(5-cHex)-Ahx}-PLHS[Thr(P(OH)3+)]M-NH2), under “literature IC50, protein: Serine/threonine-protein kinase PLK1, PDB entry 4lkm”, the IC50 is 460 nM (active).
For the molecule `Cc1[nH]c2ccccc2c1CCNC(=O)c1ccccc1F`, the IC50 (literature IC50, protein: Arp2/3 complex, PDB entry 3ukr) was 12000 nM (active).
Regarding `NC1CCC(Nc2nccc(-c3cccnc3Oc3ccc(NS(=O)(=O)c4ccccc4)c4ccccc34)n2)CC1` (stereo unspecified), the IC50 (literature IC50, protein: Mitogen-activated protein kinase 10 JNK3, PDB entry 4u79) is 400 nM (active).
Regarding `O=C(COc1ccccc1[P+](O)(O)O)Nc1cccc(Cl)c1`, the IC50 (literature IC50, protein: 14-3-3 protein sigma, PDB entry 4dhq) is 32000 nM (active).
For `O=C(COc1ccccc1[P+](O)(O)O)Nc1cc(Cl)cc(Cl)c1`, where the note is “literature IC50, protein: 14-3-3 protein sigma, PDB entry 4dhs”, the concentration for half-maximal inhibition (IC50) is 16000 nM (active).
Consider `COc1cccc(NC(=O)COc2ccccc2[P+](O)(O)O)c1`, for which the IC50 (literature IC50, protein: 14-3-3 protein sigma, PDB entry 4dho) is 118000 nM (active).
Consider `COc1ccc(OC)c(NC(=O)COc2ccccc2[P+](O)(O)O)c1`, for which the half-maximal inhibitory concentration (IC50) (literature IC50, protein: 14-3-3 protein sigma, PDB entry 3t0m) is 116000 nM (active).
For `O=C(COc1ccccc1[P+](O)(O)O)Nc1cccc(C(F)(F)F)c1`, the 50% inhibitory concentration (IC50) (literature IC50, protein: 14-3-3 protein sigma, PDB entry 4dhm) is 165000 nM (active).
For `NC1=N[C@@]2(c3cc(NC(=O)c4ccc(F)cn4)ccc3F)COC[C@H]2CS1`, for the setting “literature IC50, protein: Beta-secretase 1 BACE1, PDB entry 4x7i”, the half-inhibitory concentration (IC50) was 20.3 nM (active).
On to `Cc1nc(-c2ccccn2)nc(N[C@H](Cc2ccccc2)C(N)=O)c1Cl`, for which the IC50 (literature IC50, protein: Methionine aminopeptidase 1, PDB entry 4iku) is 1790 nM (active).
In the case of `CCC(C)(C)c1nn(CCO)c2c1NC(c1ccc(-n3ccnc3C)cc1)CNC2=O` (stereo unspecified), the IC50 (literature IC50, protein: cGMP-dependent 3',5'-cyclic phosphodiesterase, PDB entry 4jib) is 45 nM (active).
Regarding `COC(=O)N[C@@H](CC(C)C)C(=O)N[C@H](CO)C[C@@H]1CCNC1=O`, for the setting “literature IC50, protein: 3C-like protease, PDB entry 3ur9”, the IC50 was 490 nM (active).
For the molecule `CC(C)C[C@H](NC(=O)OCc1ccccc1)C(=O)N[C@H](CO)C[C@@H]1CCNC1=O`, the concentration for half-maximal inhibition (IC50) (literature IC50, protein: 3C-like proteinase, PDB entry 4f49) is 820 nM (active) and the IC50 (literature IC50, protein: Genome polyprotein, PDB entry 4dcd) is 1770 nM (active).
For the molecule `CC(C)C[C@H](NC(=O)OCc1ccccc1)C(=O)N[C@@H](CC(C)C)C(=O)N[C@@H](CC(C)C)[C@@H](O)[C@H](C)CO`, the IC50 (literature IC50, protein: Proteasome subunit alpha CP, PDB entry 4no9) is 15 nM (active).
For `CC[C@H](C)[C@H](CO)[C@@H](O)C(=O)N[C@H]1C[C@H]1C[C@@H](CCc1ccccc1)NC(=O)[C@H](C)NC(=O)OCc1ccccc1`, the 50% inhibitory concentration (IC50) (literature IC50, protein: Proteasome, PDB entry 4j70) is 5700 nM (active).
With `c1cc2cnc3sccc3c2cn1`, the IC50 (literature IC50, protein: DUAL SPECIFICITY PROTEIN KINASE TTK, PDB entry 4bhz) was 53500 nM (active).
In the case of `c1cc2cnc3ccsc3c2cn1`, the IC50 (literature IC50, protein: DUAL SPECIFICITY PROTEIN KINASE TTK, PDB entry 4bi1) is 69100 nM (active).
In the case of `c1cc2c(cn1)cnc1sccc12`, the half-inhibitory concentration (IC50) (literature IC50, protein: DUAL SPECIFICITY PROTEIN KINASE TTK, PDB entry 4bi2) was 94100 nM (active).
Take `O=C(O)[C@H]1CCCC[C@H]1C(=O)N1CCc2ccccc2[C@H]1CN1Cc2ccccc2C1=O`: the concentration for half-maximal inhibition (IC50) (literature IC50, protein: Kelch-like ECH-associated protein 1, keap1 kelch domain, PDB entry 4n1b) was 1100 nM (active).
On to `Cc1cccc2c1CCN(C(=O)[C@@H]1CCCC[C@@H]1C(=O)O)[C@@H]2CN1Cc2ccccc2C1=O`, for which the IC50 (literature IC50, protein: Kelch-like ECH-associated protein 1, keap1 kelch domain, PDB entry 4l7d) is 750 nM (active).
As for `Cn1c(=O)c(C(=O)NCC(=O)O)c(O)c2ccccc21`, the IC50 (literature IC50, protein: EGL NINE HOMOLOG 1, PDB entry 4bqw) is 33 nM (active).
Take `CO[C@H]1CN(c2nc(-c3ncnn3C)c(C(=O)O)s2)CC[C@H]1NC(=O)c1[nH]c(C)c(Cl)c1Br`: the IC50 (literature IC50, protein: DNA GYRASE SUBUNIT B, PDB entry 4bae) was 3 nM (active).
For `Nc1ccc(CC(=O)OCCc2ccccc2)c(C=O)c1`, where the note is “literature IC50, protein: RHOMBOID PROTEASE GLPG, PDB entry 3zeb”, the 50% inhibitory concentration (IC50) was 740 nM (active).
On to `Cc1ccc(S(=O)(=O)Nc2cc(Oc3ccccc3)ccc2C(=O)O)cc1`, for which the 50% inhibitory concentration (IC50) (literature IC50, protein: Genome polyprotein, PDB entry 4j0a) is 160 nM (active).
